High-throughput results from PubChem BioAssay.
Peg3 promoter = Peg3 promoter activity inhibition | HeLa PEG-Prom luciferase reporter, luminescence, overnight | inhibition, % at 20 µM | hit rate 1.7% among 360,000;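 active = inhibition of at least 50% at 20 µM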
MITF TRPM1 inh = inhibitors of MITF-driven TRPM1 promoter in melanoma cells | hit rate 0.83% among 330,000 | AID 488899 | SK-MEL-5 TRPM1 promoter luciferase, 24 h | inhibition, % at 12.5 µM;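 active = mean inhibition across replicates of 60% or more, whatever share of single replicates reaches that level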
HIF-2a inh = HIF-2a inhibition | inhibition, % at 18.8 µM | 786-0 RCC cells HIF-2a reporter, luciferase luminescence, overnight | hit rate 0.72% among 360,000;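 active = inhibition of the luminescence signal of 40% or more relative to plate controls, in a single-dose primary screen at 18.75 µM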
CF NFkB inh = blocks PAF-induced NF-kB reporter in cystic fibrosis cells | KKLEB NF-kB-GFP reporter, GFP fluorescence overnight | inhibition, % at 5 µM | hit rate 0.86% among 360,000;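 active = at least 50% inhibition at 5 µM, scaled per plate between neutral and stimulator controls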;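 note: PAF is a Pseudomonas aeruginosa culture filtrate used as stimulus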
ABHD5-PLIN5 inh = inhibitors of human ABHD5-perilipin-5 interaction; Q00G26+Q8WTS1; Split G. princeps luciferase complementation, luminescence, 4 h; inhibition, % at 4 µM; hit rate 0.78% among 360,000; AID 602281;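 active = inhibition above the mean inhibition across every tested compound plus 3 SD, cut at about 22% in these data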
KKLEB cytotox = CF airway cell cytotoxicity counter-screen; KKLEB CF airway cells viability, ATPlite luminescence, overnight; stronger effect = lower value; cells stimulated with P. aeruginosa culture filtrate; activity change (cytotoxicity), % at 5 µM; hit rate 0.36% among 360,000; AID 602141;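 active = corrected activity change at or below -50% at 5 µM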
CF NFkB conf = CF NF-kB inhibition confirmation, single concentration | AID 602472 | hit rate 64% among 1,300 | inhibition, % at 5 µM | KKLEB CF airway cells, PAF-induced NF-kB-GFP fluorescence, overnight | shares compounds with CF NFkB inh; in the data active = inhibition above about 40%;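 note: stimulus PAF is a Pseudomonas aeruginosa filtrate and not platelet activating factor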
ABHD5 PLIN5 conf = ABHD5-PLIN5 interaction inhibition, confirmed. hit rate 67% among 2,200. biochemical ABHD5-PLIN5 interaction, luminescence. inhibition, % at 4 µM. AID 651612. shares compounds with ABHD5-PLIN5 inh; in the data active = inhibition above about 23%
HNF4 counter = HNF4 split-luciferase signal hit, counter-screen; AID 651674; hit rate 77% among 2,200; inhibition, % at 4 µM; shares compounds with ABHD5-PLIN5 inh; HNF4 dimerization, luminescence, biochemical;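 active = mean inhibition across replicate wells exceeding the computed hit threshold, cut at about 13% in these data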;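 note: light from luciferase halves that rejoin when HNF4 fusion proteins dimerize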
Target sequence (P41235 whole entry, looked up, the tested form may be a part): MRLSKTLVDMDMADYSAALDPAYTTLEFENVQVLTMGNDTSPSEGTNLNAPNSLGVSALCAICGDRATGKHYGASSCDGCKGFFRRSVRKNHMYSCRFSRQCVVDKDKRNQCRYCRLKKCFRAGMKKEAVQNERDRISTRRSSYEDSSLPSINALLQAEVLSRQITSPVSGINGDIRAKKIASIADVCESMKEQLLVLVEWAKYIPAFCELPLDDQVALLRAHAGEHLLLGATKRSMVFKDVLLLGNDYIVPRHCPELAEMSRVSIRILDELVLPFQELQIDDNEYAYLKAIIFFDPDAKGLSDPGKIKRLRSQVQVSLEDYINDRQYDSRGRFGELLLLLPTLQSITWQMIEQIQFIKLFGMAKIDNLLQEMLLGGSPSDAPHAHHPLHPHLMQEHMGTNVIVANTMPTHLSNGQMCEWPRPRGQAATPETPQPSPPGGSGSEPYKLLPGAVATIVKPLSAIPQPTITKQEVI
Mdm2-MdmX confirm = confirmation of inhibitors of human Mdm2/MdmX interaction, set 2 | shares compounds with HIF-2a inh | SaOS-2 split-luciferase Mdm2/MdmX complementation, luminescence | inhibition, % at 8 µM | hit rate 99% among 740 | AID 504601;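 active = mean inhibition of the luminescence signal across two replicates at or above 26 percent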
HIF-2a conf = HIF-2a inhibition, single concentration confirmation. shares compounds with HIF-2a inh. 786-0 RCC cells, HIF-2a luciferase reporter luminescence, overnight. inhibition, % at 18.8 µM. hit rate 56% among 1,800;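 active = mean inhibition across four replicates of at least 40 percent at the single tested concentration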
HIF-1a cs = inhibits HIF-1a reporter, a counter-screen for HIF-2a inhibitors; AID 651589; hit rate 72% among 1,800; MiaPaCa-2 HIF-1a luciferase reporter, desferoxamine, overnight; inhibition, % at 18.8 µM; shares compounds with HIF-2a inh;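 active = mean inhibition of the reporter signal across four replicates at the single tested dose of 50% or more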
Numbers stand for hits; – = inactive; · = no result given. Only some compounds are listed: those with a hit (about 3.1% of all), similar ones and a draw of the others.

SMILES | Peg3 promoter | MITF TRPM1 inh | HIF-2a inh | CF NFkB inh | ABHD5-PLIN5 inh | KKLEB cytotox | CF NFkB conf | ABHD5 PLIN5 conf | HNF4 counter | HIF-2a conf | HIF-1a cs | others
C#CCN(C[C@@H]1[C@@H](OC(=O)NCc2ccco2)[C@@H](OC(=O)NCc2ccco2)Cn2c(=O)ccc(=O)n21)S(=O)(=O)c1ccc(C)cc1 | 95 | · | 43 | 66 | 27 | – | 52 | 41 | 26 | 44 | 107
Cc1ccccc1NC(=O)COC(=O)c1ccc(S(C)(=O)=O)c([N+](=O)[O-])c1 | 89 | – | 93 | 53 | – | – | – | · | · | – | –
Cc1ccc(-n2nnnc2Sc2ccc(S(=O)(=O)NCCN(C)C)cc2[N+](=O)[O-])cc1 | 100 | 92 | 77 | 91 | 31 | – | 51 | – | 34 | – | 106
COc1ccc2[nH]cc(CCNC(=O)CS(=O)(=O)Cc3ccccc3)c2c1 | – | – | – | – | – | – | · | · | · | · | ·
COC(=O)CSc1nnc(CNC(=O)c2cc(OC)cc(OC)c2)n1-c1ccc(F)cc1 | – | – | – | – | – | – | · | · | · | · | ·
N#CC(C#N)=C1C=CC=CN1/C(=C\c1ccco1)C(=O)c1ccc(-c2ccccc2)cc1 | 109.6 | 72.7 | 82.9 | 83.3 | 66.3 | – | – | 103.5 | 111.0 | 96.5 | 106.3
O=C(NCc1ccccc1)c1nc(S(=O)(=O)Cc2ccccc2)ncc1Cl | 104.7 | – | 84.7 | 87.4 | 51.1 | – | 65.9 | 88.6 | 105.5 | 90.5 | 70.1
CCOc1ccc(CCNC(=O)CSc2ncn[nH]2)cc1OCC | – | – | – | – | – | – | · | · | · | · | ·
CCCN(CC(=O)Nc1ccccc1OC)C(=O)CCC(=O)c1ccc(Cl)s1 | – | – | – | – | – | – | · | · | · | · | ·
COc1ccc(-c2cc(=O)oc3cc(OC(=O)C4CCCCC4)c(Cl)cc23)cc1 | – | – | – | 88.0 | – | – | 92.9 | · | · | · | · | Mdm2-MdmX confirm=91.2
CN(C)S(=O)(=O)c1cccc(NC(=O)c2cncc(Br)c2)c1 | – | – | – | – | – | – | · | · | · | · | ·
O=C1CCCCCCCCCC/C(=N\O)CCCO1 | – | · | – | – | 92.1 | – | · | – | – | · | ·
C=CC[C@]12CC=CC(=O)[C@@]1(O)O[C@H](c1ccc(OC)c(OC)c1)[C@H]2C | – | 62.3 | – | 62.2 | 27.0 | – | 57.9 | 50.0 | 35.9 | · | ·
O=C(COc1ccc(-c2nnco2)cc1)N1CCOCC1 | – | – | – | – | – | – | · | · | · | · | ·
CCCC(=O)Nc1nc2c(s1)COc1ccccc1-2 | – | – | – | – | – | – | · | · | · | · | ·
CC(C)OCCCn1c(=NC(=O)c2ccncc2)c(C#N)cc2c(=O)n3ccccc3nc21 | – | – | – | – | – | – | · | · | · | · | ·
CCn1cc(C(=O)NCc2ccncc2)c(=O)c2cc(F)c(N3CCN(C(=O)c4ccco4)CC3)cc21 | – | · | – | – | – | – | · | · | · | · | ·
CC1=CC(C)(C)Nc2ccc(OC(=O)CCN3C(=O)c4ccccc4C3=O)cc21 | 104 | – | 91 | 71 | 75 | – | – | 86 | 90 | 89 | 95
COc1cc(NC(=O)Cn2ncc(Cl)c(Cl)c2=O)c(C)cc1[N+](=O)[O-] | 98.3 | 103.4 | 92.6 | 93.1 | – | – | 99.8 | · | · | 98.1 | 105.5
COc1cccc(-c2ccc3ncnc(NCc4ccc5c(c4)OCO5)c3c2)c1 | – | – | – | 80 | – | – | 81 | · | · | · | · | Mdm2-MdmX confirm=85
O=C(NCc1ccco1)C1CCN(C(=O)c2cc3sccc3n2Cc2ccc(F)cc2)CC1 | – | – | – | – | – | – | · | · | · | · | ·
Cc1ccc(N=Nc2cc(C)ccc2O)c(C)c1 | – | – | – | – | – | – | · | · | · | · | ·
N#C/C(=C\c1ccco1)C(=O)NCc1ccccc1 | – | – | – | – | – | – | · | · | · | · | ·
COC(=O)c1cc(=O)n(Cc2ccc(OC)c(OC)c2)c(=Nc2ccc(F)cc2)s1 | 81.2 | – | 70.0 | 54.1 | – | – | – | · | · | 68.2 | 102.1
Cc1cc(-c2ccccc2C(=O)NC2CCCCC2)on1 | – | – | – | – | – | – | · | · | · | · | ·
SMILES | Peg3 promoter | MITF TRPM1 inh | HIF-2a inh | CF NFkB inh | ABHD5-PLIN5 inh | KKLEB cytotox | CF NFkB conf | ABHD5 PLIN5 conf | HNF4 counter | HIF-2a conf | HIF-1a cs | others
Cc1csc(CNc2ncnc3ccc(-c4ccc5c(c4)OCO5)cc23)c1 | – | – | – | – | – | – | · | · | · | · | ·
CN(CCO)c1ccc2c(c1)OC[C@H](Cc1ccccc1)NS2(=O)=O | · | · | – | · | – | · | · | · | · | · | ·
COc1ccc(CNC(=O)c2nc(S(=O)(=O)Cc3ccccc3)ncc2Cl)cc1 | 104.2 | 67.4 | 90.7 | 89.5 | 41.0 | – | 70.8 | 89.1 | 103.0 | 63.0 | –
C=C1C(=O)O[C@H]2C[C@H]1[C@@H](OC(C)=O)C/C(C)=C/CC/C(C)=C\CC[C@]2(C)O | 89.2 | 99.3 | 94.4 | 77.4 | 70.5 | – | 65.2 | 87.7 | 63.7 | 96.2 | 105.4
COc1ccc(-c2[nH]ncc2CN2CCC(N3CCSCC3)CC2)cc1F | – | – | – | – | – | – | · | · | · | · | ·
Cn1nc(C(C)(C)C)cc1N1C(=O)CCC1(C)C(=O)NC1CCCC1 (stereo not given) | – | · | – | – | – | – | · | · | · | · | ·
O=C(COC(=O)c1nc(Cl)ccc1Cl)c1ccc[nH]1 | – | – | – | – | – | – | · | · | · | · | ·
O=C(/C=C/c1ccc([N+](=O)[O-])cc1)c1ccccc(=O)c1O | 107.1 | 69.2 | 59.3 | 67.5 | 65.8 | – | – | 98.4 | 90.7 | 90.9 | 103.2
O=S1(=O)N[C@H](c2ccccc2)C[C@H](c2ccc(C(F)(F)F)cc2)O1 | – | – | – | – | – | – | · | · | · | · | ·
C=CCNc1ncnc2c1ncn2C1OC(CO)C(O)C1O (stereo not given) | – | – | – | – | – | – | · | · | · | · | ·
CN(C)CCCN(C(=O)CCOc1ccccc1)c1nc2c(F)cccc2s1 | 50.4 | – | – | 84.6 | 28.5 | – | 60.5 | – | 92.0 | · | ·
O=C(NCc1ccc2c(c1)OCO2)c1nc(S(=O)(=O)Cc2ccccc2F)ncc1Cl | 105.5 | 90.7 | 87.7 | 86.2 | 76.3 | – | 41.7 | 84.2 | 106.0 | 68.2 | 70.3 | Mdm2-MdmX confirm=102.5
COc1ccc(C(=O)NCC(=O)OCc2c(Cl)cccc2Cl)cc1OC | – | – | – | – | – | – | · | · | · | · | ·
CN(C)C(=O)c1cccc(-c2cnc3c(NC=O)cc(-c4ccccc4N(C)C)cn23)c1 | – | · | – | – | – | – | · | · | · | · | ·
NC(N)=NN=C(c1ccc(F)cc1)c1ccc(C(F)(F)F)cc1 | 99 | 103 | 41 | 72 | – | – | 81 | · | · | – | 86
